Results filed as inconclusive are left out. The source made the active and inactive calls. The call rests on the fitted dose curve; in most records, active means well fitted curve in the direction sought with a large enough effect; inconclusive means small, poorly fitted or top-dose-only effect, or another doubt; inactive means no such curve, though single readings can be large; an effect the other way counts as inactive or inconclusive.
These compounds were tested against Ferritin light chain (Equus caballus) (UniProt P02791) (assay: qHTS Validation Assay for Identification of Novel General Anesthetics (AID 2323; further: on the % scale 0 is the no-effect control and ±100 the full control effect)). Settings: horse apoferritin, anesthetic-site fluorescent probe displacement; series mostly up to 76.9 µM; activity change, negative = inhibition: at the top concentration.
How it was run: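 Fluorescence at 535 nm (excitation 380 nm) reported loss of 1-AMA binding to horse-spleen apoferritin (10 uM) in PBS with 50% saturated 1-aminoanthracene, after 10 min room-temperature incubation with compound; values from Hill fits of normalized response.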

Chain of Ferritin light chain (Equus caballus) (P02791 2-175 limits assumed): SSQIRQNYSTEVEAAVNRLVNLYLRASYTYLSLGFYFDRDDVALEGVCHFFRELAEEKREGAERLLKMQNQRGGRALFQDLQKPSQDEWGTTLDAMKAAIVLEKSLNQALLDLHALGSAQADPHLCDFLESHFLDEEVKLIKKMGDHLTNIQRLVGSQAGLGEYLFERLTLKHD

Compound | activity change, negative = inhibition
Oc1ccc(/C=C/c2cc(O)cc(O)c2)cc1 | 120% (inactive)
Cc1cc(C)c(NC(=O)C[C@H](CC(=O)O)c2cccc3ccccc23)c(C(=O)N2CCC3(CCCC3)CC2)c1 | -8.74% (inactive)
C[C@@](Cc1ccc(O)c(O)c1)(NN)C(=O)O | 1.14% (inactive)
O=C(NCCNCC(O)COc1ccc(O)cc1)N1CCOCC1 (stereo not given) | -2.91% (inactive)
O=c1[nH]c(=O)n([C@H]2C[C@H](O)[C@@H](CO)O2)cc1/C=C/Br | -1.85% (inactive)

What follows are compounds tested against ATP-dependent DNA helicase Q1 (Homo sapiens) (UniProt P46063) (assay: qHTS Validation Assay for Inhibitors of RecQ-Like Dna Helicase 1 (RECQ1) (AID 2353;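 further: plate controls were DMSO vehicle for no effect and enzyme-free control for full effect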)). Settings: recombinant RECQ1 helicase DNA unwinding assay; series mostly up to 25.6 µM; activity change, negative = inhibition: at the top concentration.
How it was run: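 50 nM RECQ1T1 preincubated 15 min with compound in Tris pH 8.0 buffer with MgCl2, DTT, Tween-20 and 2.5 ug/ml poly(dI-dC); started with 200 nM TAMRA/BHQ-2 forked duplex and 2 mM ATP. Unwinding read as fluorescence (525/598 nm), two reads 2 h apart.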

Chain of ATP-dependent DNA helicase Q1 (Homo sapiens) (P46063 whole entry, looked up): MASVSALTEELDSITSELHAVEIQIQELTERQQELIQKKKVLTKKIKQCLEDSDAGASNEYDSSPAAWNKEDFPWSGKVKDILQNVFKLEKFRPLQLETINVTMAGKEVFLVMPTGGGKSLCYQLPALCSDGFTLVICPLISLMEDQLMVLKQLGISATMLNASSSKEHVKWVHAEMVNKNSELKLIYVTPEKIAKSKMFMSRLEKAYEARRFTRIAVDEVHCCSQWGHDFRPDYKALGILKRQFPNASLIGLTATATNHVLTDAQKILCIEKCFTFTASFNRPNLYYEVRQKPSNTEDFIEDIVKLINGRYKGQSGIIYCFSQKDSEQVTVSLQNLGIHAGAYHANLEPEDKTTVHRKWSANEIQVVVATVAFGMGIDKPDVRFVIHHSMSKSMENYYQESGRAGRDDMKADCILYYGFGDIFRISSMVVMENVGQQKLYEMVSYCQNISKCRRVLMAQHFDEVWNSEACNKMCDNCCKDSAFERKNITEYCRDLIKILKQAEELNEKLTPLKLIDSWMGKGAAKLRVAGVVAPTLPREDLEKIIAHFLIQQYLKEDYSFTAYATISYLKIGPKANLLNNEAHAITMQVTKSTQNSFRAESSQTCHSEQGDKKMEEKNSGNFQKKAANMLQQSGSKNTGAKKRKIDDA

Compound | activity change, negative = inhibition
Oc1ccc(/C=C/c2cc(O)cc(O)c2)cc1 | -14.3% (inactive)
Cc1cc(C)c(NC(=O)C[C@H](CC(=O)O)c2cccc3ccccc23)c(C(=O)N2CCC3(CCCC3)CC2)c1 | -6.46% (inactive)
C[C@@](Cc1ccc(O)c(O)c1)(NN)C(=O)O | -3.45% (inactive)
O=C(NCCNCC(O)COc1ccc(O)cc1)N1CCOCC1 (stereo not given) | -6.2% (inactive)
O=c1[nH]c(=O)n([C@H]2C[C@H](O)[C@@H](CO)O2)cc1/C=C/Br | 1.31% (inactive)
